A selection: hits, their analogues and other compounds. The true share with any hit is near 3.1%.
AF4-AF9 inh – inhibitors of AF4 peptide binding to AF9, primary screen, biochemical, AlphaScreen, biotin-AF4 peptide, FLAG-AF9, single point | inhibition, % at 10 µM | actives 0.47% (n = 350,000) | AID 651704, 2012;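 active means every replicate reaching a set inhibition limit, whatever the replicate mean, cut at about 25% in these data; inconclusive means mean inhibition reaches that limit but some replicates miss it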;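 further: 0% = plate neutral control median and 100% = total signal loss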
dFosB act – activators of delta FosB homodimer, primary screen, biochemical, fluorescence polarization, TAMRA-CDK5 oligo, single point; Protein FosB (Mus musculus), P13346; purified delta FosB; percent of positive-control signal above neutral wells; activation, % at 25 µM; actives 0.99% (n = 340,000); AID 493131, 2011;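 active means mean activation above about 17%, with every replicate also reaching it, limit read from the data, passing the limit was not always enough; inconclusive means only one of the two conditions met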
RAD54 branch – inhibitors of human RAD54 branch migration, primary screen, biochemical, fluorescence, single point | RAD54 Holliday junction branch migration, FAM/BHQ fluorescence | AID 602329, 2012 | inhibition, % at 10.4 µM | actives 0.14% (n = 360,000);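 active means mean normalized replicate activity at least 40 and at least half of replicates scoring 40 or more; inconclusive means only one of the two criteria met; inactive means mean below 40 and under half of replicates reaching 40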;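 further: 0% = median of neutral control wells and 100% = median of positive control wells; inhibitors cause a drop in the FAM fluorescence signal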
DENV2 CPE – inhibitors of DENV2 cytopathic effect, primary screen, cell-based, plate reader, single concentration; DENV2-infected cells, cytopathic effect rescue; CPE inhibition, % at 9.99 µM; actives 1.7% (n = 350,000); AID 651640, 2012; in the data active means CPE inhibition above about 20%, passing the limit was not always enough; inconclusive means no clear call, values can overlap the other calls; tested in BHK-21 cells;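 further: 0% = median of neutral control wells and 100% = median of positive control wells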
RAD52 inh – RAD52 DNA annealing inhibitors, primary screen, biochemical, FRET, single point, set 2; inhibition, % at 18.7 µM; actives 0.46% (n = 360,000); recombinant RAD52 DNA annealing, FRET fluorescence;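 active means every replicate showing at least 50% inhibition; inconclusive means mean inhibition at least 50% but not in every replicate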
Target sequence (P43351 whole entry, looked up): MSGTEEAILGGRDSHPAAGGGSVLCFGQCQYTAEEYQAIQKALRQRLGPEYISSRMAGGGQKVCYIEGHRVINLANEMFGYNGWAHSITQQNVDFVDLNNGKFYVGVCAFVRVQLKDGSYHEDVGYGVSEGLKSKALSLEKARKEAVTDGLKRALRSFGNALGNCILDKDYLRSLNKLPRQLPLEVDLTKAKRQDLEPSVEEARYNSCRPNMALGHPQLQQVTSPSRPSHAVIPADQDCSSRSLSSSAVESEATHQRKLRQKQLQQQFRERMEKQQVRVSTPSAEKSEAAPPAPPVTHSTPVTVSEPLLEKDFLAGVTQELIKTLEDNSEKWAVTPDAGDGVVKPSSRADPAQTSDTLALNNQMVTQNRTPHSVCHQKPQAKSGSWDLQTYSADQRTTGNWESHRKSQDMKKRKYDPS
INS-1E GSIS act – GLuc luminescence reporter in INS-1E cells, primary screen for activators of glucose-dependent secretion of insulin; INS-1E GLuc reporter insulin secretion, 2-3 h; activation, % at 16.6 µM; actives 0.61% (n = 370,000); AID 743287, 2014;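 active means lowest replicate activation of at least 40%, so every replicate reaches that level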;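 further: 0% = median of neutral control wells and 100% = median of IBMX positive control wells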
Numbers without * were called inactive; ? = inconclusive; . = no result given.

SMILES | AF4-AF9 inh | dFosB act | RAD54 branch | DENV2 CPE | RAD52 inh | INS-1E GSIS act
C[C@@H]1CN([C@H](C)CO)C(=O)c2cc(C3=CCCCC3)cnc2O[C@@H]1CN(C)C(=O)C1CCOCC1 | -2 | . | 0 | -6 | -1 | 11
Cc1cccc(N2C(=O)N3[C@H](c4ccc(Br)cc4)[C@@H]4C(=O)N(C(C)(C)C)C(=O)[C@@H]4[C@]3(C)C2=O)c1 | -3 | -3 | -3 | 26* | -7 | -19
C[C@@H]1CCCCO[C@H](CN(C)CC2CCCCC2)[C@@H](C)CN([C@H](C)CO)C(=O)c2cc(NC(=O)Nc3ccccc3)ccc2O1 | 6 | . | 1 | 21* | -8 | 8
CNC[C@H]1Oc2c(N)cccc2C(=O)N([C@@H](C)CO)C[C@@H]1C | -4 | . | 2 | -2 | -19 | 5
C[C@@H]1CCCCO[C@@H](CN(C)C(=O)Cc2ccccc2)[C@@H](C)CN([C@H](C)CO)C(=O)c2cc(NC(=O)CCCN(C)C)ccc2O1 | -1 | . | 2 | ? | -9 | 8
C[C@H](CO)N1C[C@H](C)[C@H](CN(C)Cc2ccccn2)Oc2cc(C#C[C@@H](C)O)ccc2S1(=O)=O | 2 | . | 0 | 0 | 6 | 13
C(=N\N1CCN(Cc2ccccc2)CC1)/c1ccc(-c2ccccc2)cc1 | -4 | -12 | -4 | 11 | -6 | -8
COc1ccc(S(=O)(=O)N(C)C[C@H]2OCCCC[C@H](C)Oc3ccc(NS(=O)(=O)c4cn(C)cn4)cc3C(=O)N([C@@H](C)CO)C[C@H]2C)cc1 | -3 | . | 5 | -2 | -1 | 2
CN1CCN(c2ccc(CNC(=O)c3cccc4c(-c5ccc(F)c(F)c5)coc34)cc2)CC1 | . | . | 16 | . | . | .
O=C(COC(=O)c1ccc2c(c1)OCO2)NCc1ccc2c(c1)OCO2 | . | 3 | -8 | . | . | .
C[C@H]1CN([C@@H](C)CO)C(=O)c2cc(NS(=O)(=O)c3ccc(F)cc3)ccc2O[C@H]1CN(C)C(=O)Nc1ccccc1 | -1 | . | 0 | 27* | -23 | -2
CCCN1[C@@H]2c3ccc(-c4ccncc4)c(=O)n3C[C@H]1[C@H](CO)[C@H]2C(=O)NCC1CC1 | 2 | . | -9 | -10 | -62 | 8
C[C@@H]1CCCCO[C@H](CN(C)CC2CCCCC2)[C@@H](C)CN([C@H](C)CO)C(=O)c2cc(NS(=O)(=O)c3ccccc3)ccc2O1 | -5 | . | -4 | 28* | 10 | 7
O=C(CC1CC1)Nc1ccc2c(c1)[C@@H]1C[C@H](CC(=O)N3CCc4ccccc4C3)O[C@H](CO)[C@@H]1O2 | -1 | . | 4 | -8 | -4 | -4
C[C@@H]1CCCCO[C@H](CN(C)Cc2ccc(C(F)(F)F)cc2)[C@@H](C)CN([C@H](C)CO)C(=O)c2cc(N(C)C)ccc2O1 | 11 | . | 10 | -12 | 13 | 1
C[C@H](CO)N1C[C@H](C)[C@H](CN(C)Cc2ccc(C(=O)O)cc2)OCCCC[C@H](C)Oc2ccc(NC(=O)c3ccncc3)cc2C1=O | -2 | . | 0 | -5 | 101* | 6
CCOc1ccc(NC(=O)CC2C(=O)N(c3ccc(OC)cc3)C(=O)N2CCc2cccs2)cc1 (stereo unspecified) | -1 | -2 | . | 96* | -9 | .
C#CCN1C(=O)[C@]2(OCCC=C[C@H]2C)c2ccccc21 | . | . | . | 77* | -11 | 12
CCOC(=O)c1sc(NC(=O)/C=C/c2ccccc2)nc1C | -8 | 3 | . | -12 | -9 | 4
O=C(N[C@H]1CC[C@@H](CCNC(=O)c2ccccc2F)O[C@H]1CO)c1cnccn1 | 1 | . | 3 | 4 | 2 | 7
Cc1cccc(C(=O)N2CCC(=O)N([C@H](COCc3ccc(Cl)cc3)Cc3ccccc3)CC2)c1 | -2 | . | . | 125* | 2 | -32
C[C@H]1CN([C@@H](C)CO)C(=O)c2cc(NC(=O)Nc3cccc4ccccc34)ccc2O[C@H]1CN(C)S(=O)(=O)c1ccccc1 | -1 | . | -17 | -3 | -27 | 6
O=S(=O)(Nc1cccc(-n2cnnn2)c1)c1ccccc1 | 0 | 10 | 9 | 6 | -6 | 4
COc1ccc(S(=O)(=O)N(C)C[C@@H]2Oc3ccc(NC(=O)Nc4ccc5c(c4)OCO5)cc3C(=O)N([C@@H](C)CO)C[C@H]2C)cc1 | 8 | . | 57* | -1 | -5 | -3
N#C[C@@H]1[C@@H](c2ccc(-c3ccc(F)cc3)cc2)[C@H](CO)N1c1nc(-c2ccccc2)cs1 | 0 | . | -13 | 61* | -38 | 13
SMILES | AF4-AF9 inh | dFosB act | RAD54 branch | DENV2 CPE | RAD52 inh | INS-1E GSIS act
COc1ccc(-c2nc(CCNC(=O)c3ccco3)cs2)cc1OC | -4 | 1 | 17 | 7 | -1 | 89*
Cc1ccc(S(=O)(=O)N[C@H]2CC[C@@H](CC(=O)NCCN3CCCCC3)O[C@@H]2CO)cc1 | -1 | . | 7 | -3 | -7 | 13
Cc1ccc(NC(=O)CNC(=O)c2sc3ccccc3c2Cl)nc1 | -1 | -1 | -6 | 3 | -5 | 70*
COc1ccccc1CN1C[C@H](C)[C@@H](OC)CN(C)C(=O)c2cc(NC(C)=O)ccc2OC[C@H]1C | 3 | . | -1 | -1 | 9 | 22
C[C@H](CO)N1C[C@H](C)[C@H](CN(C)C(=O)Nc2cccc3ccccc23)OCCCC[C@H](C)Oc2ccc(NC(=O)Nc3ccc(F)cc3)cc2C1=O | -1 | . | -1 | 25* | -9 | 2
O=C(C1CCC1)N1C[C@@H]2N[C@H](C1)C2c1ccc(/C=C/c2ccccc2)cc1 (stereo partly specified) | 16 | . | . | -4 | 44 | -4
CCC(=O)N1CCCCN2[C@@H](CO)[C@H](c3ccc(C#Cc4cccnc4)cc3)[C@@H]2C1 | -4 | . | -12 | 1 | -1 | -4
COc1ccccc1CSc1nc2c(c(=O)n(C)c(=O)n2C)n1C | 0 | -2 | -1 | -6 | -14 | 41*
COc1ccc2nc(SC(C)C(=O)NC3CCCC3)[nH]c2c1 (stereo unspecified) | -2 | -7 | . | 64* | -9 | 11
S=C(c1cn(CCOc2ccccc2)c2ccccc12)N1CCCC1 | . | 7 | 6 | . | . | .
O=C(C[C@H]1C=C[C@H](NC(=O)c2cccc(F)c2)[C@H](CO)O1)NCc1ccc(Oc2ccccc2)cc1 | -2 | . | . | 14 | -3 | -7
COc1ccc(COC(=O)C2=C(C)NC(=O)NC2c2ccccc2F)cc1 (stereo unspecified) | -4 | 2 | 6 | 39* | -6 | 7
O=C(Cc1ccccn1)NCC[C@H]1CC[C@H](NC(=O)CN2CCOCC2)[C@H](CO)O1 | 0 | . | -4 | 12 | -22 | 3
C[C@@H]1CN([C@H](C)CO)C(=O)c2cc(NC(=O)CCC(F)(F)F)ccc2O[C@@H](C)CCCCO[C@@H]1CN(C)C(=O)NC1CCCCC1 | 1 | . | 9 | 4 | 9 | -17
COc1ccc(NC(=O)N(C)C[C@@H]2Oc3ccc(NC(=O)Nc4ccc(C(F)(F)F)cc4)cc3CC(=O)N([C@H](C)CO)C[C@@H]2C)cc1 | 1 | . | 2 | 53* | -10 | -25
Cc1noc(C)c1NC(=O)N(C)C[C@H]1Oc2c(cccc2N(C)C)C(=O)N([C@@H](C)CO)C[C@@H]1C | -16 | . | -2 | 25* | 12 | 21
